The panel holds about 83,000 compounds, 20% with a hit somewhere; the sample as a whole holds those more often.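 For each line, cells grew in 96-well plates with the test compound present at a single concentration for 48 hours.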 Calls of active or inactive are those of the source. How the source made its calls: active means growth percent below 10; inactive means the rest.
Tests used:
Assay in all cases: NCI-60 one-dose screen, 48 h (100 = growth as untreated, 0 = no growth, -100 = all killed)
Details in all cases: 10 µM unless noted
HCT-15 colon = test system: HCT-15 colon
HT29 colon = test system: HT29 colon
SNB-75 CNS = test system: SNB-75 CNS
U251 CNS = test system: U251 CNS
PC-3 prostate = test system: PC-3 prostate
SK-MEL-5 melanoma = test system: SK-MEL-5 melanoma
UACC-62 melanoma = test system: UACC-62 melanoma
LOX IMVI melanoma = test system: LOX IMVI melanoma
SK-MEL-28 melanoma = test system: SK-MEL-28 melanoma

Measured: growth

O=C1NC(=O)c2c1c1c3ccccc3ccc1c1[nH]c3ccc(Br)cc3c21
inactive: HCT-15 colon 13.4% | HT29 colon 26.4% | SNB-75 CNS 22.8% | U251 CNS 20.7% | UACC-62 melanoma 29.9% | LOX IMVI melanoma 22.8% | SK-MEL-28 melanoma 44.4%
active: PC-3 prostate 3.55% | SK-MEL-5 melanoma -82.5%

OCCNCCCOc1ccc2ncnc(Nc3ccc(Oc4cccc(C(F)(F)F)c4)c(Cl)c3)c2c1
inactive: SNB-75 CNS 62.4% | PC-3 prostate 30.5% | SK-MEL-5 melanoma 48.9% | UACC-62 melanoma 88.3% | SK-MEL-28 melanoma 73.1%
active: HCT-15 colon -23.8% | HT29 colon -13.3% | U251 CNS 3.99% | LOX IMVI melanoma -98.9%

O=S(=O)(NCCNc1nccc(-c2c(-c3cccc(F)c3)nc3occn23)n1)c1ccc(Br)cc1
inactive: HCT-15 colon 77.9% | HT29 colon 52.3% | SNB-75 CNS 78.4% | U251 CNS 85.5% | PC-3 prostate 73.8% | SK-MEL-5 melanoma 76.3% | UACC-62 melanoma 77.5% | LOX IMVI melanoma 75.9% | SK-MEL-28 melanoma 91.9%

CCCC(=O)NC(c1ccc2c(c1)OCO2)c1ccc2cccnc2c1O (stereo not given)
inactive: HCT-15 colon 35% | HT29 colon 25.4% | SNB-75 CNS 17.5% | U251 CNS 14.5% | PC-3 prostate 33.5% | LOX IMVI melanoma 12% | SK-MEL-28 melanoma 34.5%
active: SK-MEL-5 melanoma -12.4% | UACC-62 melanoma -5.34%

O=C(O)/C(=C\c1ccc(Cl)cc1)c1ccc(Cl)cc1
inactive: HCT-15 colon 86.9% | HT29 colon 93.6% | SNB-75 CNS 74.2% | PC-3 prostate 89.8% | SK-MEL-5 melanoma 96.4% | UACC-62 melanoma 94.3% | LOX IMVI melanoma 95.2% | SK-MEL-28 melanoma 95.9%

C=C(C)[C@@H]1CC[C@]2(C)[C@H](CC=C3[C@@H]4[C@H](C)[C@@H](C)CC[C@]4(CO)CC[C@]32C)[C@@]1(C)CCCN
active: HCT-15 colon -39.1% | HT29 colon -44.5% | U251 CNS -74.3% | SK-MEL-28 melanoma -35.3%
inactive: SNB-75 CNS 18.5% | PC-3 prostate 11% | SK-MEL-5 melanoma 67.1% | UACC-62 melanoma 79.4%

O=C1C(Cl)=C(Oc2ccccc2)C(=O)c2ccccc21
inactive: HCT-15 colon 70.5% | HT29 colon 94.1% | SNB-75 CNS 73.1% | U251 CNS 42.1% | PC-3 prostate 47.8% | SK-MEL-5 melanoma 74.8% | UACC-62 melanoma 53% | LOX IMVI melanoma 85% | SK-MEL-28 melanoma 120%

Cn1cccc1C(=O)C1C(c2cccc([N+](=O)[O-])c2)C2C3CCCCC3CN2C12C(=O)Nc1ccc(Cl)cc12 (stereo not given)
inactive: HCT-15 colon 41.7% | HT29 colon 41.9% | SNB-75 CNS 37.4% | U251 CNS 53.8% | PC-3 prostate 35.2% | SK-MEL-5 melanoma 64.5% | UACC-62 melanoma 60.1% | LOX IMVI melanoma 37.3% | SK-MEL-28 melanoma 83.2%

C/C(=N\NC(=O)c1ccccc1O)c1cccc(/C(C)=N/NC(=O)c2ccccc2O)n1
inactive: HCT-15 colon 42.4% | HT29 colon 41.2% | SNB-75 CNS 74.9% | U251 CNS 20% | PC-3 prostate 48% | SK-MEL-5 melanoma 38% | UACC-62 melanoma 52% | LOX IMVI melanoma 35.8% | SK-MEL-28 melanoma 52.2%

COc1ccc(N2CCC(=O)NC2=S)cc1
inactive: HCT-15 colon 102% | HT29 colon 105% | SNB-75 CNS 96.6% | U251 CNS 103% | PC-3 prostate 107% | SK-MEL-5 melanoma 99.2% | UACC-62 melanoma 99.2% | LOX IMVI melanoma 94.8% | SK-MEL-28 melanoma 111%

OB(O)c1cccc(-c2nc3ccc4[nH]ncc4c3c3c2CCCC3)c1
inactive: HCT-15 colon 37.6% | HT29 colon 48.1% | U251 CNS 56.7% | PC-3 prostate 53.9% | SK-MEL-5 melanoma 68.1% | UACC-62 melanoma 35.5% | LOX IMVI melanoma 35.6% | SK-MEL-28 melanoma 91.9%
active: SNB-75 CNS -30.6%

COc1ccc(C(c2cc(OC)c(OC)c(OC)c2)N2CCN(c3ccccc3)CC2)cc1 (stereo not given)
inactive: HCT-15 colon 67.6% | HT29 colon 63.5% | SNB-75 CNS 90.2% | U251 CNS 96.4% | PC-3 prostate 73.3% | SK-MEL-5 melanoma 85.2% | UACC-62 melanoma 55.2% | LOX IMVI melanoma 87.3% | SK-MEL-28 melanoma 84.5%

CCc1nc2c(=O)[nH]cnc2o1
inactive: HCT-15 colon 110% | HT29 colon 108% | SNB-75 CNS 82.5% | U251 CNS 99% | PC-3 prostate 99.4% | SK-MEL-5 melanoma 103% | UACC-62 melanoma 108% | LOX IMVI melanoma 94.2% | SK-MEL-28 melanoma 106%

Cc1ccc(Cl)cc1Nc1nc(C(F)(F)F)ccc1C(=O)N/N=C/c1cccnc1
inactive: HCT-15 colon 19.2% | HT29 colon 34.6% | SNB-75 CNS 52% | PC-3 prostate 32.4% | UACC-62 melanoma 27.6% | LOX IMVI melanoma 18.6% | SK-MEL-28 melanoma 39.9%
active: SK-MEL-5 melanoma -16.4%

COc1cc(-c2nc(SCC(C)C)nc(Nc3cccc4ccccc34)c2C#N)cc(OC)c1OC
inactive: HCT-15 colon 74.3% | HT29 colon 89.9% | SNB-75 CNS 94.3% | U251 CNS 59.1% | PC-3 prostate 57.1% | SK-MEL-5 melanoma 95.5% | UACC-62 melanoma 86.5% | LOX IMVI melanoma 103% | SK-MEL-28 melanoma 110%

O=C(Nc1nn(-c2ccc(Cl)cc2Cl)nc1-c1ccccc1)c1ccccc1
inactive: HCT-15 colon 97.1% | HT29 colon 94.1% | SNB-75 CNS 85.7% | U251 CNS 93.6% | PC-3 prostate 84.3% | UACC-62 melanoma 84.9% | SK-MEL-28 melanoma 104%

O=C1c2cccc(NCCN=Cc3cc(O)ccc3O)c2C(=O)c2c(NCCN=Cc3cc(O)ccc3O)cccc21
active: HT29 colon -22.1% | SNB-75 CNS -22% | U251 CNS -43.8% | PC-3 prostate -38.4% | SK-MEL-5 melanoma 4.84% | UACC-62 melanoma 5.11% | LOX IMVI melanoma -44.9% | SK-MEL-28 melanoma -30.9%
inactive: HCT-15 colon 23.2%

CCOC(=O)c1c(C)c2c(n1C)CSc1cc(C(=O)c3ccccc3)c(=O)[nH]c1-2
inactive: HCT-15 colon 105% [100 µM] | HT29 colon 108% [100 µM] | SNB-75 CNS 89.5% [100 µM] | U251 CNS 97.8% [100 µM] | PC-3 prostate 82.5% [100 µM] | SK-MEL-5 melanoma 85.8% [100 µM] | UACC-62 melanoma 78.5% [100 µM] | LOX IMVI melanoma 91.1% [100 µM] | SK-MEL-28 melanoma 105% [100 µM]

O=C1Nc2ccc(Br)cc2/C1=N/c1n[nH]c(=S)s1
inactive: HCT-15 colon 99.1% | HT29 colon 104% | SNB-75 CNS 74.5% | U251 CNS 96.2% | PC-3 prostate 95% | SK-MEL-5 melanoma 97.6% | UACC-62 melanoma 93.2% | LOX IMVI melanoma 90.3% | SK-MEL-28 melanoma 114%

O=C(c1cc2ccccc2o1)c1nn(-c2ccccc2)/c(=N/N=Cc2cn(-c3ccccc3)nc2-c2cc3ccccc3oc2=O)s1
inactive: HCT-15 colon 87.8% | HT29 colon 107% | SNB-75 CNS 97.2% | U251 CNS 83.1% | PC-3 prostate 93% | SK-MEL-5 melanoma 102% | UACC-62 melanoma 97.2% | LOX IMVI melanoma 95.6% | SK-MEL-28 melanoma 114%
